Measured values reported in PubChem BioAssay.
For part of these data: Potency and affinity values are given separately. Active and inactive are the calls of the source.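 How the source made its calls, unless noted: active means fluorescence ratio normalized to control raised more than 50% in primary screen plus both repeat runs; inactive means the rest.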

What was measured:
[1] = test system: TRPC4 beta (transient receptor potential cation channel C4), mouse; test: activators of mouse TRPC4 channel, confirmation, cell-based, Fluo4 calcium, HEK293 TRPC4beta/mu-opioid, duplicates, 10 µM (AID 2426); details: Fluo4 calcium fluorescence, at 10 µM; hits give high values
[2] = test system: transient receptor potential cation channel C4 beta (TRPC4), mouse; test: activators of mouse TRPC4 channel, confirmation, cell-based, second round, Fluo4, HEK293 TRPC4beta/mu-opioid, 1 µM (AID 2461;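 active means primary screen active and over 50% activation in each of two duplicate runs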); details: Fluo4 calcium fluorescence, at 1 µM; hits give high values
[3] = test system: TRPC4 (transient receptor potential cation channel C4 beta), mouse; test: positive allosteric modulators of mouse TRPC4, confirmation, cell-based, second round, Fluo-4, HEK293 TRPC4beta/mu-opioid, 1 µM (AID 2554;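 active means primary screen hit whose fluorescence ratio, in both repeats, exceeds the weak agonist control mean by 3 SD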); details: DAMGO EC20, Fluo-4 calcium flux, at 1 µM; hits give high values
[4] = test system: TRPC4 beta (transient receptor potential cation channel C4), mouse; test: positive allosteric modulators of mouse TRPC4, confirmation, cell-based, Fluo-4, HEK293 TRPC4beta/mu-opioid (AID 2555;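 active means primary screen hit whose calcium fluorescence ratio, in both repeats, exceeds the weak agonist control mean by 3 SD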); details: DAMGO EC20, Fluo-4 calcium flux, at 10 µM; hits give high values
[5] = biological target: Short transient receptor potential channel 4 (Mus musculus) (UniProt Q9QUQ5); test: inhibitors of mouse TRPC4 channel, confirmation, cell-based, Fluo4, HEK293 TRPC4beta/mu-opioid (AID 2636;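 active means calcium signal cut by more than 3 SD below the full-agonist control yet still positive, in both repeats and the earlier primary screen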); details: DAMGO, Fluo4 calcium flux, at 10 µM; hits give high values
[6] = biological target: Short transient receptor potential channel 4 (Mus musculus) (UniProt Q9QUQ5); test: inhibitors of mouse TRPC4 channel, confirmation, cell-based, second round, Fluo4, HEK293 TRPC4beta/mu-opioid, 1 µM (AID 2637;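 active means calcium signal ratio cut to more than 3 SD under the fully stimulated control mean yet still positive, in both repeats and the primary screen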;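 on inhibition: percent of integrated ratio relative to wells lacking test compound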); details: Fluo4 calcium flux, DAMGO, at 1 µM; hits give high values
[7] = biological target: Short transient receptor potential channel 4 (Mus musculus) (UniProt Q9QUQ5); test: mouse TRPC4 channel activators, dose response, cell-based, HEK293 TRPC4/mu-opioid, Fluo-4 calcium (AID 434937;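 active means primary screen activator hit with a dose response curve and TRPC4 channel activation at any tested dose; inactive means no activation, no dose response, or not a primary hit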)
[8] = biological target: Short transient receptor potential channel 4 (Mus musculus) (UniProt Q9QUQ5); test: TRPC4 positive allosteric modulators, dose response, cell-based, HEK293 TRPC4/mu-opioid, Fluo-4 calcium, EC20 DAMGO (AID 434941;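 active means earlier screen potentiator hit that boosts the TRPC4 ion channel at some dose, with a dose response; inactive means no potentiation, no dose response, or not a prior hit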;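 further: calcium entry triggered by an EC20 dose of DAMGO at the co-expressed mu-opioid receptor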)
[9] = biological target: Short transient receptor potential channel 6 (Mus musculus) (UniProt Q61143); test: inhibition of mouse TRPC6 channel, confirmation, selectivity assay for TRPC4 inhibitor project, cell-based, HEK293, membrane potential dye, duplicate (AID 434948;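 active means active in primary screen and both duplicates, each dropping signal beyond three positive-control SD with fluorescence still positive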); details: HEK293 TRPC6, membrane potential dye fluorescence, at 10 µM, stimulated with maximal-effect acetylcholine; hits give high values
[10] = biological target: Short transient receptor potential channel 6 (Mus musculus) (UniProt Q61143); test: activation of mouse TRPC6 channel, confirmation, selectivity assay for TRPC4 activator project, cell-based, HEK293, membrane potential dye, duplicate (AID 434950;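 active means membrane potential signal rise above negative control mean plus 3 SD in both duplicates, also active in the earlier TRPC4 screen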;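 on activation: 0% = buffer only wells and 100% = acetylcholine maximal-effect wells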); details: HEK293 TRPC6, membrane potential fluorescence, at 10 µM; hits give high values
[11] = biological target: Short transient receptor potential channel 6 (Mus musculus) (UniProt Q61143); test: TRPC6 potentiation by TRPC4 potentiator hits, confirmation, selectivity assay for TRPC4 potentiator project, HEK293 cells, membrane potential dye, duplicate (AID 434952;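 active means compound raising the membrane signal above positive-control mean plus 3 SD in both repeats, and a primary screen hit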); details: HEK293 TRPC6, membrane potential dye fluorescence, at 10 µM, maximal acetylcholine added after compound; hits give high values
[12] = biological target: Short transient receptor potential channel 4 (Mus musculus) (UniProt Q9QUQ5); test: calcium flux activators in TRPC4/5HT1a cells, counter-screen for TRPC4 activator project, cell-based, second counter screen, HEK293 TRPC4/5HT1a, Fluo-4 (AID 434977;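 active means calcium signal rise above buffer-control mean plus 5 SD in both duplicates, and also a hit in the primary screen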); details: Fluo-4 calcium flux, at 10 µM; hits give high values
[13] = calcium flux inhibitors in TRPC4/5HT1a cells, confirmation, counter-screen for TRPC4 inhibitor project, cell-based, second counter screen, HEK293 TRPC4/5HT1a, Fluo-4 (AID 434978;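 active means primary screen active whose calcium signal fell more than 3 SD beyond the full-serotonin control mean in both duplicate plates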;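 on outcome: serotonin given first at submaximal then at maximal dose after compound preincubation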); details: Fluo-4 calcium flux, at 10 µM, serotonin added to trigger calcium flux; hits give high values
[14] = test system: TRPC4 (mouse), co-expressed with 5HT1a in HEK293; test: calcium flux potentiators in TRPC4/5HT1a cells, confirmation, counter-screen for TRPC4 potentiator project, cell-based, second counter screen, HEK293 TRPC4/5HT1a, Fluo-4 (AID 434979;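 active means signal rise over 3 SD above mean of control wells given weak agonist, in both repeats and first screen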); details: Fluo-4 calcium flux, at 10 µM, serotonin added at its EC20 dose; hits give high values
[15] = calcium flux activation in mu-opioid HEK293 cells, confirmation, counter-screen for TRPC4 activator project, cell-based, HEK293 mu-opioid receptor line (AID 449723;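 active means hit in primary screen, with calcium signal over 5 SD above buffer well mean in both duplicates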;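 further: counter screen cells carry the mu-opioid receptor alone and lack TRPC4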); details: Fluo-4 calcium fluorescence, at 10 µM; hits give high values
[16] = calcium flux enhancement in mu-opioid HEK293 cells, confirmation, counter-screen for TRPC4 allosteric potentiator project, cell-based, HEK293 mu-opioid receptor line (AID 449724;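 active means calcium signal rise more than 3 SD above the low-dose agonist control mean, in both duplicate plates and the primary screen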); details: Fluo-4 calcium flux, at 10 µM, compound added before EC20 DAMGO stimulus; hits give high values

Chain of Short transient receptor potential channel 4 (Mus musculus) (Q9QUQ5 whole entry, looked up): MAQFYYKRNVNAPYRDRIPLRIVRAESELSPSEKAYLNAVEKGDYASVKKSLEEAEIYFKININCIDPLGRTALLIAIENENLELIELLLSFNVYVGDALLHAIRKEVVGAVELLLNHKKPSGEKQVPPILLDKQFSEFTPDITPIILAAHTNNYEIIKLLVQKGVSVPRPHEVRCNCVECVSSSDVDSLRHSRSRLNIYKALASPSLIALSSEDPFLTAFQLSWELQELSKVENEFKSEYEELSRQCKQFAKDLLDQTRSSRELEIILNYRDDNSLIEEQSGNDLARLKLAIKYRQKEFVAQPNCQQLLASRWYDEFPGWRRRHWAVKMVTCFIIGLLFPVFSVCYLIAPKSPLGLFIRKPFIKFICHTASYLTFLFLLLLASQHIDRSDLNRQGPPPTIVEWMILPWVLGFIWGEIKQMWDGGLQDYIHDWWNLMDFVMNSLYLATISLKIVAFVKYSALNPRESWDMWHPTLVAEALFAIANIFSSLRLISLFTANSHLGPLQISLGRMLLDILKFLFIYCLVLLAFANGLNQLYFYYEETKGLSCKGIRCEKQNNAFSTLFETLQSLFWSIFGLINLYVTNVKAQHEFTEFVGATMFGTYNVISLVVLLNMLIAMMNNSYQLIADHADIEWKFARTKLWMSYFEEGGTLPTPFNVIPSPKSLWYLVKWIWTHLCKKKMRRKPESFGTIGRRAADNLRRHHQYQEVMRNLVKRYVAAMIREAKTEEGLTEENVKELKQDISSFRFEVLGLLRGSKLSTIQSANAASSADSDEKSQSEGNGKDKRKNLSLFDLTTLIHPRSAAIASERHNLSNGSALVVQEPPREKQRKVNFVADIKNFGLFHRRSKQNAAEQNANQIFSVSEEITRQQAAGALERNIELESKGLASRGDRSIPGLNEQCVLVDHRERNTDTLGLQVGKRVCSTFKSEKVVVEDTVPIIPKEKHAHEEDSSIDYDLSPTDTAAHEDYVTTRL
Chain of Short transient receptor potential channel 6 (Mus musculus) (Q61143 whole entry, looked up): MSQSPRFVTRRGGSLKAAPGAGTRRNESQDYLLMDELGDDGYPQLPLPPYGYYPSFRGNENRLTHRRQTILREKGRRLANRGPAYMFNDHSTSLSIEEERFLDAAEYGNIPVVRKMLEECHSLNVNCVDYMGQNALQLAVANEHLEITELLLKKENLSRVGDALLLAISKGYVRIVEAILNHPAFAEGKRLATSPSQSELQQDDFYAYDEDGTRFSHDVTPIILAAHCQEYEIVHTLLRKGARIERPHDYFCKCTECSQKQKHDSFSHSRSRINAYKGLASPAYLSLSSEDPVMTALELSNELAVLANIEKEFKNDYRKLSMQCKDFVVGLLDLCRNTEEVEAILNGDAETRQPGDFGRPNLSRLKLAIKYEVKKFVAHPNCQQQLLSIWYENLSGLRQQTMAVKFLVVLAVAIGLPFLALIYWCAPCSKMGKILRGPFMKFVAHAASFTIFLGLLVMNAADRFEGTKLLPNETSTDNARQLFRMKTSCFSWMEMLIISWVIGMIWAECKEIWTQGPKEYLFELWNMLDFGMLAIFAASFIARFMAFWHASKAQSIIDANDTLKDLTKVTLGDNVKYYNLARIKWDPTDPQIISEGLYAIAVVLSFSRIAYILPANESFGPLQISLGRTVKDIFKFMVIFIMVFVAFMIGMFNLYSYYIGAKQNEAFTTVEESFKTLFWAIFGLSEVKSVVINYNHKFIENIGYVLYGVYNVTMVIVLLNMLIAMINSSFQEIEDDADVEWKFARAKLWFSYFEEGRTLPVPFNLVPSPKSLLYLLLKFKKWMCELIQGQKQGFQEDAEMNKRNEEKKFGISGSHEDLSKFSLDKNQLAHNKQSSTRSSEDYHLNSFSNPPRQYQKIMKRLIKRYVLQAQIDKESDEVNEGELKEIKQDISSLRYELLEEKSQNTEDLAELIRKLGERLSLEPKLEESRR

| SMILES | outcome [1] | outcome [2] | outcome [3] | outcome [4] | inhibition [5] | outcome [6] | outcome [7] | outcome [8] | outcome [9] | outcome [10] | outcome [11] | outcome [12] | inhibition [13] | outcome [14] | outcome [15] | outcome [16] | outcome [5] | inhibition [6] | activation [10] | outcome [13] |
| --- | --- | --- | --- | --- | --- | --- | --- | --- | --- | --- | --- | --- | --- | --- | --- | --- | --- | --- | --- | --- |
| O=C(Cc1ccccc1)Nc1ccccc1Sc1ccccc1 | inactive | inactive | inactive | inactive | 86% (active) | inactive | inactive | inactive | inactive | inactive | inactive | inactive | 40.9% (active) | inactive | inactive | inactive | – | – | – | – |
| COc1ccc(C2CC2/C(=N/O)c2ccccc2)cc1 (stereo not given) | inactive | inactive | inactive | inactive | 94% (active) | inactive | inactive | inactive | inactive | inactive | inactive | inactive | 7.57% (active) | inactive | inactive | inactive | – | – | – | – |
| Cc1ccc(/C=C2\SC(=S)N(C(Cc3ccccc3)C(=O)O)C2=O)cc1 (stereo not given) | inactive | inactive | inactive | inactive | – | inactive | inactive | inactive | inactive | inactive | inactive | inactive | 18.3% (active) | inactive | inactive | inactive | inactive | – | – | – |
| CCCc1noc2c1/C(=N\O)CC(CC(C)SCC)C2 (stereo not given) | inactive | inactive | inactive | inactive | 92% (active) | inactive | inactive | inactive | inactive | inactive | inactive | inactive | 14.8% (active) | inactive | inactive | inactive | – | – | – | – |
| Cc1cc(Br)c(NC(=O)CN(C)CCOc2ccccc2)c(Br)c1 | inactive | inactive | inactive | inactive | 81% (active) | inactive | inactive | inactive | inactive | inactive | inactive | inactive | 45.2% (active) | inactive | inactive | inactive | – | – | – | – |
| COC(=O)CSc1nn(-c2ccc(F)cc2)c(=S)s1 | inactive | inactive | inactive | inactive | 90% (active) | – | inactive | inactive | inactive | inactive | inactive | inactive | 39.2% (active) | inactive | inactive | inactive | – | 39% (active) | – | – |
| CCN(CC)C(=O)C1CCCN(Cc2cccc(Oc3ccccc3)c2)C1 (stereo not given) | inactive | inactive | inactive | inactive | 93% (active) | – | inactive | inactive | inactive | inactive | inactive | inactive | 25.7% (active) | inactive | inactive | inactive | – | 53% (active) | – | – |
| CCCCn1c(SCC(=O)OCC)nc2c(sc(=S)n2-c2ccccc2OC)c1=O | inactive | inactive | inactive | inactive | 94% (active) | inactive | inactive | inactive | inactive | inactive | inactive | inactive | 14% (active) | inactive | inactive | inactive | – | – | – | – |
| CNc1nc(SCc2ccccc2Cl)nc2c1CCCC2 | inactive | inactive | inactive | inactive | 90% (active) | inactive | inactive | inactive | inactive | inactive | inactive | inactive | 13.9% (active) | inactive | inactive | inactive | – | – | – | – |
| Fc1ccccc1CNCCC(Cc1ccccc1)c1ccc2c(c1)OCO2 (stereo not given) | inactive | inactive | inactive | inactive | – | inactive | inactive | inactive | inactive | – | inactive | inactive | – | inactive | inactive | inactive | inactive | – | 48% (active) | inactive |
| OCCNCc1cc(Br)ccc1OCc1ccc(Cl)cc1Cl | inactive | inactive | inactive | inactive | 49% (active) | inactive | inactive | inactive | inactive | inactive | inactive | inactive | 24.9% (active) | inactive | inactive | inactive | – | – | – | – |
| O=C(Nc1ccc(Oc2ccccc2)nc1)C1CCN(Cc2ccccc2)CC1 | inactive | inactive | inactive | inactive | 74% (active) | inactive | inactive | inactive | inactive | inactive | inactive | inactive | 32.6% (active) | inactive | inactive | inactive | – | – | – | – |
| c1ccc(CN2CCN(Cc3c[nH]c4ccccc34)CC2)cc1 | inactive | inactive | inactive | inactive | 88% (active) | inactive | inactive | inactive | inactive | inactive | inactive | inactive | 31.6% (active) | inactive | inactive | inactive | – | – | – | – |
| COc1cc2c(cc1OC)C(C)N(CCc1ccc(Cl)cc1)CC2 (stereo not given) | inactive | inactive | inactive | inactive | 75% (active) | inactive | inactive | inactive | inactive | inactive | inactive | inactive | – | inactive | inactive | inactive | – | – | – | inactive |
| Clc1ccc(CN2C3=NCCN3c3ccccc32)cc1Cl | inactive | inactive | inactive | inactive | – | – | inactive | inactive | inactive | inactive | inactive | inactive | 20.3% (active) | inactive | inactive | inactive | inactive | 65% (active) | – | – |
